Several values for one entry are separate records, joined by “and”; a condition that tells them apart may be missing. Equal values may be shown once. Hit rate of the full screen: of about 340,000 compounds, about 2,100 (0.62%) were called active.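 How the source made its calls: active means first-screen hits whose inhibition reached a set limit at any dose in the follow-up dose series; inconclusive means inhibition above the set first-screen limit but never retested; inactive means the rest.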 A selection follows. Results with a measured potency or affinity are listed apart.
These molecules were tested against Rac GTPase-activating protein 1 (Homo sapiens) (UniProt Q9H0H5) (assay: blockers of MgcRacGAP-driven Rac1 GTP hydrolysis – biochemical, ADP Hunter fluorescence, primary and confirmatory, confirmation (AID 624330;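 further: fluorescence reports GDP produced by GAP-driven GTP hydrolysis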)). Conditions: MgcRacGAP-stimulated Rac1 GTP hydrolysis, at 30 µM, stronger effect = higher value, GST-tagged Rac1 F28L mutant substrate.
Sequence of Rac GTPase-activating protein 1 (Homo sapiens) (Q9H0H5 whole entry, looked up): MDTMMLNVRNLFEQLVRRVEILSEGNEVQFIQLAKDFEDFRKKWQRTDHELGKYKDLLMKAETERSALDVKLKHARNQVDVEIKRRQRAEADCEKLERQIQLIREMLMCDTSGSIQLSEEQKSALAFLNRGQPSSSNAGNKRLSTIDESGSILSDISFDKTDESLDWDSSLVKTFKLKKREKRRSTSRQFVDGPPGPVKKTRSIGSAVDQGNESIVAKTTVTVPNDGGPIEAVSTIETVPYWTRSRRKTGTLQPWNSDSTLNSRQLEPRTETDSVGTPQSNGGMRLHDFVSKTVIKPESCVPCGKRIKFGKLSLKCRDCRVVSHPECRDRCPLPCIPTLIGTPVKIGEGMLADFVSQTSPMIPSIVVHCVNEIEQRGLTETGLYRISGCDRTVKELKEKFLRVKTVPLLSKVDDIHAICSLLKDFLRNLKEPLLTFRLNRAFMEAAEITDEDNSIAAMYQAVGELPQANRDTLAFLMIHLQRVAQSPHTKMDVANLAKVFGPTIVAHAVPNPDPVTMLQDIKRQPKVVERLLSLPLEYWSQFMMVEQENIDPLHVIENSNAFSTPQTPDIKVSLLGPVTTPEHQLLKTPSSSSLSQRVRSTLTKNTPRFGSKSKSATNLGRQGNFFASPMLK

inhibition, inactive:
Cc1csc(NC(=O)C2CCCN2C(=O)Oc2ccccc2)n1 (stereo not drawn) 7.03%
Cc1cc(SCC(=O)O)nc2ccccc12 5.6% and 2.66%
Cc1cc(C)nc(SCC(=O)c2ccc(F)cc2)n1 3.61%
O=C(O)c1ccc(CSc2nnnn2-c2ccc(F)cc2)cc1 2.94%
Cc1cc(C)nc(SCC(=O)c2ccc(C)c(C)c2)n1 -8.22%
COc1ccc(-n2nnnc2SCC(=O)c2ccc(O)c(O)c2)cc1 9.34%
Cc1cc(SCC(=O)c2ccc3c(c2)OCO3)nc2ccccc12 6.55%
COCCN(CC(=O)NCc1ccc(OC)cc1)C(=O)CCC(=O)Nc1nccs1 9.76%
COc1ccc(/C=C/C(=O)Oc2cc(C)[nH]c(=O)c2[N+](=O)[O-])cc1OC -3.35%
O=C(/C=C/c1ccc2c(c1)OCO2)NCCS(=O)(=O)N1CCN(c2ccccc2)CC1 -2.85%
Cc1cc(C)n(-c2cc(C)c(C)cc2Br)n1 4.26%
Cc1ccnc(Nc2nc(-c3ccc(F)cc3)cs2)c1 7.49%
Cc1ccnc(Nc2nc(-c3ccc(Cl)cc3)cs2)c1 4.43%
COc1ccc(-c2csc(Nc3cc(C)ccn3)n2)cc1OC 13.4%
Cc1ccnc(Nc2nc(-c3ccccc3)cs2)c1 12.8%
C[C@]12c3[nH]c4cc(-c5ccco5)ccc4c3CCN1C(=O)[C@@H](CC(=O)NCc1cccc(C(F)(F)F)c1)C[C@@H]2C(=O)N1CCCCC1 10.5%
CC(C)NC(=O)c1ccc(N(Cc2ccccc2)S(C)(=O)=O)cc1 4.09%
O=S(=O)(NCC1(N2CCOCC2)CCCCC1)c1ccccc1Cl -7.11%
CN1CCN(CCCC(=O)c2ccc(C3CCCC3)cc2)CC1 6.04%
O=C(O)c1cc([N+](=O)[O-])c(N2CCCC2)c([N+](=O)[O-])c1 9.56%
CCc1ccc(N(CC(=O)NC(C)(C)C)C(=O)CNC(=O)c2cccs2)cc1 11.2%
CCOC(=O)c1c(NC(=O)CCl)sc(CN(C)C)c1-c1ccccc1 -14%
Cn1c(=O)c2c(ncn2Cc2cccc(Cl)c2)n(C)c1=O 9.29%
C1=CC2CC1CC2CN1CCN(c2ccccc2)CC1 (stereo not drawn) 14.6%
Cc1ccc(OCC(=O)N2CCCCCCC2)cc1 9.5%
Cc1ccc(OCC(=O)N2CCN(S(C)(=O)=O)CC2)cc1 11.9%
O=C(CCC1CCCC1)N1CCN(C(=O)C2CC2)CC1 -4.27%
O=C(CCC1CCCC1)N1CCC(N2CCCCCC2)CC1 21.7%
Cc1ccc(S(=O)(=O)N2CCN(CC3CC4C=CC3C4)CC2)cc1 (stereo not drawn) 23.4%
CCN1CCN(CC2CC3C=CC2C3)CC1 (stereo not drawn) 24.6%
O=C(c1ccccc1F)N1CCN(CC2CC3C=CC2C3)CC1 (stereo not drawn) 27.7%
COc1ccccc1CN1CC(C(=O)NCC2(O)CCCCC2)CCC1=O (stereo not drawn) -29.3%
ONC=Nc1cccc2nonc12 4.4%
Cc1ccccc1NC(=O)COC(=O)c1cccc(S(=O)(=O)N2CCCCC2)c1 0.63%
COc1ccc(CCN(C(=O)C(F)(F)F)C(C(=O)NC2CCCCC2)c2ccc(C)s2)cc1OC (stereo not drawn) 4.06%
Cc1ccc(S(=O)(=O)N2CCN(C(=O)N(C)C)CC2)cc1 2.84%
O=C(Nn1cnc2ccccc2c1=O)c1ccc(Cl)c([N+](=O)[O-])c1 9.36%
COn1c(-n2nc(C)cc2C)nc2ccccc2c1=O 3.26%
O=C(COc1ccccc1)N1CCCC1 2.28%
O=C(COc1ccccc1)N1CCN(C(=O)COc2ccccc2)CC1 2.47%
CCS(=O)(=O)N1CCN(CC2CC3C=CC2C3)CC1 (stereo not drawn) 3.64%
CS(=O)(=O)N1CCN(CC2CC3C=CC2C3)CC1 (stereo not drawn) 26.4%
S=C(Cc1ccccc1)NCCc1ccccc1 9.14%
Cc1noc(C)c1N=Nc1ccc(Br)cc1C(=O)O 4.04%
O=C(NCc1ccc(Cl)cc1)c1ccncc1 6.54%
O=C(COn1nnc2ccc(S(=O)(=O)N3CCOCC3)cc21)NCc1cccc(Cl)c1 13.7%
COc1cc(C(=O)C(=O)c2cc(OC)c(O)c(OC)c2)cc(OC)c1O 7.13%
COc1cc(Cc2cc(OC)c(O)c(OC)c2)cc(OC)c1O 6.74%
Cc1ccc(S(=O)(=O)N2CCOCC2)cc1C(=O)Nc1nc(-c2ccccn2)cs1 13.7%
CCOc1ccc(S(=O)(=O)N2CCN(CC)CC2)cc1NC(=O)c1ccccc1F 0.51%
CCOc1cc(NC(=O)c2ccccc2OC)c(OCC)cc1NC(=O)c1ccccc1 -3.11%
CCn1c(C)cc(/C=C2/SC(=O)N(CC(=O)N3CCCC3)C2=O)c1C 8.19%
Cn1cnc2c1c(=O)n(Cc1cccc(Br)c1)c(=O)n2C 0.32%
COc1c2ccoc2cc2oc(C)cc(=O)c12 6.29%
O=c1cc(-c2ccccc2)oc2cc(O)c(O)c(O)c12 -59.8%
COc1cc2c(cc1OC)CN(CC(=O)Nc1ccccc1C(=O)NC1CC1)CC2 -6.05%
CCOC(=O)c1sc(N2C(=O)C(O)=C(C(=O)c3ccco3)C2c2ccc(C)o2)nc1C (stereo not drawn) 12.2%
CN=C1S/C(=C\c2ccc(SC)cc2)C(=O)N1C 7.27%
CN=C1S/C(=C\c2ccc(Cl)cc2)C(=O)N1C 3.04%
O=C1COc2ccc(C(=O)COC(=O)Cc3ccc(Cl)cc3)cc2N1 9.6%
COc1ccccc1C1NC(c2ccccc2OC)C(C)C(=O)C1C (stereo not drawn) -2.35%
COc1ccc(C2NC(c3ccc(OC)c(OC)c3OC)C(C)C(=O)C2C)c(OC)c1OC (stereo not drawn) 1.64%
O=C(N/N=C/c1ccc(N2CCOCC2)c([N+](=O)[O-])c1)c1ccc(F)cc1 7.08%
